TDP1 cell noCPT: qHTS for Inhibitors of human tyrosyl-DNA phosphodiesterase 1 (TDP1): qHTS in cells in absence of CPT; DT40 Tdp1-/- hTDP1 cells, no CPT, ATP luminescence, 48 h; Potency, µM (titrated, usually from 46.2 µM), without a hit: top-dose activity change, negative = growth inhibition, hits mostly inhibitors; hit rate 15% among 420,000; AID 686978, 2013; also: % is scaled to controls: 0 for no effect and ±100 for the full control effect; nearly all actives have a fitted effect of over 55% in size
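Cells were dispensed at 400 per well, compounds added by pin tool, plates incubated ≥48 hr at 37 °C, then CellTiter-Glo added for 30 min at room temperature before luminescence reading. Line: DT40 Tdp1-/- complemented with hTDP1; camptothecin omitted.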
TGFb SMAD3 inh: blocks TGF-b signaling; HepG2 CAGA-GFP TGF-b/SMAD3 reporter, GFP fluorescence, 18 h; TGF-beta stimulated, 500 pg/mL final; Potency, µM (top dose mostly 46.1 µM), for the others: at the highest dose activity, negative = inhibition, most hits filed as inhibitors; hit rate 1.2% among 410,000; AID 588855; also: % is scaled to controls: 0 for no effect and ±100 for the full control effect; nearly all actives have a fitted effect of over 65% in size
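Inhibition was scored as loss of TGF-beta-induced (500 pg/mL final, 18 hours, 37 degrees C) GFP in HEPG2 cells carrying a CAGA-GFP reporter, in DMEM with 1% FBS. Well GFP was summed per cell; Activity was normalised to unstimulated and stimulated DMSO wells, then concentration-response fitting.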
HT1080 IDH1KD tx: toxicity to HT-1080 IDH1 knockdown cells (counter line). hit rate 2% among 360,000. HT-1080 IDH1 knockdown viability, ATP luminescence, 48 h. Potency, µM (series often up to 46.1 µM), inactives show at the highest dose activity, negative = toxicity, hits mostly cytotoxic;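 also: 0% = DMSO wells and -100% = cell-free medium wells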
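Assay cells: HT-1080 with IDH1 knockdown, 750 per well, RPMI/5% FBS. Exposure: 48 h at 37 °C following 2 h pre-incubation. Read: CellTiter-Glo luminescence; fitted concentration-response, curve class assigned.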
HT1080-NT tox: kills 2HG-producing HT-1080-NT fibrosarcoma cells; HT-1080-NT fibrosarcoma viability, CellTiter-Glo ATP luminescence, 48 h; AID 686970; hit rate 1.6% among 360,000; Potency, µM (top dose mostly 46.1 µM), inactives show at the highest dose activity, negative = less viability, actives largely listed as cytotoxic;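 also: NT is the 2HG producing partner of a matched IDH1 knockdown line; 0% = DMSO-treated cells and -100% = media-only wells without cells; nearly all actives have a fitted effect of over 55% in size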
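Read-out is CellTiter-Glo luminescence after 10 minutes at room temperature, following 48 hours' compound treatment of HT-1080-NT cells (750 cells/well, RPMI, 5% FBS, 37 degrees C).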
HepG2 tox: kills HepG2 cells in TGF-b inhibitor counter-screen | HepG2 CAGA-GFP viability, ATP luminescence, 18 h | Potency, µM (top dose mostly 46.1 µM), without a hit: at the highest dose activity change, negative = cytotoxicity, most hits filed as cytotoxic | hit rate 0.76% among 410,000
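HepG2 CAGA-GFP cells (1000/well, DMEM with 1% FBS) received compound, then TGF-beta at 500 pg/mL final, and were incubated 18 hours at 37 degrees C. Viability was read by CellTiter-Glo luminescence. Media-only wells were set as complete cell-killing and DMSO as no toxicity.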
TDP1 cell CPT: growth inhibition of DT40 Tdp1-/-;hTDP1 cells with camptothecin (screen for TDP1 inhibitors) | chicken DT40 Tdp1-/-;hTDP1 cells + 20 nM CPT, ATP luminescence, 48 h | Potency, µM (doses to about 46.2 µM), for the others: top-dose activity change, negative = growth inhibition, most hits filed as inhibitors | hit rate 12% among 420,000 | AID 686979; also: % is scaled to controls: 0 for no effect and ±100 for the full control effect; nearly all actives have a fitted effect of over 55% in size
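Chicken DT40 Tdp1-/- cells complemented with human TDP1, 400 cells/well, exposed to compounds plus 20 nM camptothecin for at least 48 h at 37 C; viability read as ATP content by CellTiter-Glo luminescence.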
* marks the source's active call; other numbers are inactive results; ? = inconclusive; . = not tested or not shown; ! = not active in a repeat; [ ] = another dose, or the depositor's remark. Rows were chosen to be rich in hits. Some 17% of all compounds tested hit in one or more screens of this group. Calls follow the shape of the dose curve; as a rule, active = well fitted curve in the direction sought with a large enough effect; inconclusive = small, poorly fitted or top-dose-only effect, or another doubt; inactive = no such curve, though single readings can be large; an effect the other way counts as inactive or inconclusive. Potency is read from the fitted curve at half-maximal effect.

SMILES	TDP1 cell noCPT	TGFb SMAD3 inh	HT1080 IDH1KD tx	HT1080-NT tox	HepG2 tox	TDP1 cell CPT
COc1ccc(C(=O)c2cn[nH]c2-c2cc(C)ccc2O)cc1	-9.2%	-15.0%	-0.2%	10.0%	-2.5%	-28.5%
COCCNC(=S)N/N=C(\C)c1ccccc1O	0.082µM*	5.62µM*	9.2%	9.8%	-95.4%	0.0259µM*
CCOC(=O)c1nn(-c2ccc(F)cc2)c(-c2ccccc2)c1C(=O)c1ccccc1	16.4µM*	-22.6%	-23.7%	-19.7%	-27.6%	?
COc1ccc(-c2c3c(nc4sc(C(=O)Nc5cccc(OC)c5)c(N)c24)CC(C)(C)CC3=O)cc1	13µM*	-6.2%	.	.	1.7%	?
CN(C)CC/C=C1\c2cc(Cl)ccc2Sc2cc(F)c(F)cc21	23.1µM*	?	-17.3%	?	-128.5%	?
CCOc1ccc(NS(=O)(=O)c2ccc3[nH]c4c(c3c2)CCCC4)cc1	?	11.2µM*	.	.	11.2µM*	-22.6%
COc1ccc(/C=C2\SC(=Nc3ccccc3OC)NC2=O)cc1	?	4.1%	?	?	-38.6%	23.1µM*
COc1cc2[nH]c(C(=O)Nc3ccc4c(c3)OCCO4)cc2c(OC)c1OC	?	-3.8%	-26.1%	-29.5%	-21.2%	16.4µM*
COc1ccc(Cc2c(C3CCCCC3)nc3cc(C)c(Br)c(C)n23)c(C)c1	?	.	3.1%	4.5%	.	-5.0%
CCOc1ccc(C(C)NC(=O)c2cccc(F)c2)cc1 (stereo unspecified)	?	-18.8%	-0.5%	2.4%	7.7%	?
COc1ccc(N2CC(NC(=O)/C=C\c3ccccc3)CC2=O)cc1 (stereo unspecified)	-9.5%	-27.1%	.	.	-11.6%	-2.3%
CCc1ccccc1NC(=O)CNC(=O)CCc1nc2sc3c(c2c(=O)[nH]1)CCCC3	0.6%	?	1.8%	-2.6%	6.3%	-16.0%
O=C1c2oc3ccc(Cl)cc3c(=O)c2C(c2cccc(Br)c2)N1CCO (stereo unspecified)	?	-16.3%	-8.5%	-2.9%	4.6%	25.9µM*
COc1ccc(S(=O)(=O)N(C)CC(=O)N2CCC(C(N)=O)CC2)cc1Cl	9.4%	0.7%	2.0%	0.5%	-2.2%	1.1%
OCCN1CCN(Cc2ccc3c(c2)CN(Cc2cccc4ncccc24)CCO3)CC1	?	.	.	.	.	11.5%[9.04 µM]
CCc1noc2c1/C(=N\O)CC(c1ccccc1)C2 (stereo unspecified)	16.4µM*	1.2%	-3.2%	-1.9%	-49.8%	?
Cc1cc(F)ccc1-c1cc(C(=O)NCc2cc(C(F)(F)F)cc(C(F)(F)F)c2)[nH]n1	-22.5%	4.9%	8.0%	?	-23.5%	-21.1%
Cc1ccccc1N(CC(=O)NCC1CCCO1)C(=O)CCC(=O)Nc1nccs1 (stereo unspecified)	-23.2%	9.5%	5.8%	3.8%	-14.8%	0.7%
CCCC(=O)N1CCC1(C)C(=O)Nc1ccc(OC(F)F)cc1 (stereo unspecified)	-24.0%	18.5%	0.5%	11.4%	3.0%	-0.6%
Cc1ccc(-n2ncc3c(NCCCOC(C)C)ncnc32)c(C)c1	?	2.4%	-12.5%	-0.2%	-25.0%	?
Cc1ccc(S(=O)(=O)Oc2cccc(/C=N/n3cnnc3)c2)cc1	8.2µM*	-18.4%	-28.9%	-17.8%	-59.0%	8.2µM*
CCOC(=O)c1sc(N(Cc2ccccc2)C(=O)CSc2ncn[nH]2)nc1C	?	4.4%	-24.1%	-20.3%	-9.2%	?
COc1ccc(CCNC(=O)C(=O)NCC2CCCO2)cc1 (stereo unspecified)	-23.3%	27.3%	7.6%	9.1%	-17.8%	-6.0%
COc1ccc(C(NC(=O)COc2ccc(C#N)cc2)c2ccc(OC)cc2)cc1	?	-0.8%	.	.	1.3%	?
NC(=O)c1ccsc1NC(=O)COC(=O)c1ccc([N+](=O)[O-])o1	-9.5%	-4.1%	-1.4%	0.8%[9.24 µM]	-1.8%	?
SMILES	TDP1 cell noCPT	TGFb SMAD3 inh	HT1080 IDH1KD tx	HT1080-NT tox	HepG2 tox	TDP1 cell CPT
COc1ccc(Nc2nc(NC(C)(C)C)nc(N3CCOCC3)n2)c(OC)c1	?	3.3%	-28.8%	-17.4%	-18.0%	20.6µM*
COc1cc(C(C)=O)ccc1OCC(=O)Nc1ccc(C)c(S(=O)(=O)N2CCCCCC2)c1	16.4µM*	?	-21.5%	-22.5%	-30.8%	8.2µM*
COc1cc(/C=C/C(=O)OCC(=O)Nc2ccc(C)c(S(=O)(=O)N3CCCCC3)c2)ccc1O	25.9µM*	-18.1%	-28.2%	?	7.4%	?
CC(=O)c1ccc(NC(=O)CSc2nnc3c(n2)[nH]c2ccccc23)cc1	16.4µM*	8.2%	.	.	0.8%	?
CCC1CN(C(=O)N2CCC(C(=O)Nc3ccccc3F)CC2)c2ccccc2O1 (stereo unspecified)	23.1µM*!	?	-1.0%	-2.8%	0.0%	?
Oc1ccc(-c2nc(-c3ccc(F)cc3)c(-c3ccncc3)[nH]2)cc1	6.51µM*	?	-17.4%	-27.1%	-34.1%	?
C(=C\c1ccccc1)/CSc1nnc(-c2ccccn2)n1Cc1ccco1	2.91µM*	?	4.11µM*	5.8µM*	-6.1%	2.59µM*
CC(C)(O)C#Cc1ccc(CN2CCCC(CO)(Cc3cccc(Cl)c3)C2)cc1 (stereo unspecified)	14.6µM*	?	-24.1%	-24.1%	-33.5%	14.6µM*
COc1ccc(OC)c(NC(=O)CCN2CC(C)CC(C)C2)c1 (stereo unspecified)	-7.9%	6.7%	0.1%	-0.3%	0.5%	4.8%
COc1ccccc1/C=C/C=N/N1CCN(Cc2ccc(Cl)cc2)CC1	?	-9.0%	?	0.5%	-23.1%	?
COc1ccc(CN(C)C(=O)c2ccccc2Sc2ccccc2C#N)cc1OC	?	0.0%	-25.6%	-3.8%	-0.7%	16.4µM*
CCNC(=O)C1(C)CCCN(Cc2cccc3ccccc23)C1 (stereo unspecified)	?	7.2%	3.5%	7.1%	-9.6%	?
O=S1(=O)C2CC3CCC2(CN1Cc1cccc(F)c1)O3 (stereo unspecified)	.	-3.7%	.	.	1.1%	.
CCN1C(=O)N/C(=C/c2cc(C)n(Cc3ccccc3)c2C)C1=O	?	-2.5%	-28.6%	-18.4%	-8.6%	18.4µM*

Bioassay records from PubChem.
